Results on eight molecules are retold here after PubChem BioAssay (EPA / NIEHS).

Each structure is given as a SMILES string. Results filed as inconclusive are left out. The source made the active and inactive calls. Rule for the calls, unless noted: active = hit-call score of the fitted dose curve at least 0.9, where 1 is the maximum; inactive = score below 0.9.

Assay [1] deals with Myc proto-oncogene protein (Homo sapiens) (UniProt P01106). The assay is described as follows: ATG_Myc_CIS: Attagene CIS-FACTORIAL HepG2 Assay for human Myelocytomatosis (Myc) Proto-Oncogene Transcription Factor (AID 2282990). The settings on record: HepG2, Attagene cis-reporter transcription factor activity; actives raise or lower the signal. The method in brief:
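After 24 h chemical treatment of HepG2 cells carrying multiplexed cis-regulated reporter constructs, reporter transcripts quantified by RT-PCR and capillary electrophoresis of fluorescent fragments. Gain or loss fitted against DMSO baseline.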

Assay [2] can be described thus: ATG_NF_kB_CIS: Attagene CIS-FACTORIAL HepG2 Assay for human Nuclear Factor Kappa B (NF-kB) (AID 2282991). Particulars: HepG2 Attagene cis-factorial NF-kB reporter mRNA; actives raise or lower the signal. The method in brief: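 DMSO served as negative control and baseline for bidirectional curve fitting. Transiently transfected HepG2 cells were dosed for 24 h, then reporter transcripts were measured by RT-PCR with capillary electrophoresis detection.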

A short description of assay [3]: ATG_NRF2_ARE_CIS: Attagene CIS-FACTORIAL HepG2 Assay for human Nuclear Factor Erythroid 2 Related Factor 2 (NFR2) response to Antioxidant Response Elements (ARE) (AID 2282992). Particulars: HepG2 Attagene ARE/NRF2 reporter, transcription factor activity; actives raise or lower the signal. In outline:
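Fluorescence intensity of reporter-specific cDNA fragments, separated by capillary electrophoresis, reflects mRNA induction in transfected HepG2 cells at 24 h. Activity is fitted bidirectionally, DMSO serving as baseline.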

The nature of assay [4]: ATG_Oct_MLP_CIS: Attagene CIS-FACTORIAL HepG2 Assay for human Octamer-Binding Transcription Factor (Oct) (AID 2282993). Particulars: HepG2 Attagene cis-factorial Oct reporter, mRNA; actives raise or lower the signal. In outline:
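Cells of the HepG2 line express promoter-controlled reporter sequences whose mRNA levels, after 24 h treatment, are measured by RT-PCR and capillary electrophoresis. Increases and decreases are scored relative to DMSO.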

The target of assay [5] is Cellular tumor antigen p53 (Homo sapiens) (UniProt P04637). Put plainly: ATG_p53_CIS: Attagene CIS-FACTORIAL HepG2 Assay for human p53 Transcription Factor (AID 2282994). Particulars: HepG2 p53 cis-element reporter, Attagene mRNA; actives raise or lower the signal. In outline:
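Transiently transfected HepG2 (multiple cis reporter transcription units); exposure 24 h; reporter RNA via RT-PCR, 6-FAM extension, 2 h HpaI digest at 37 C, CE detection; DMSO baseline.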

The target of assay [6] is Nuclear receptor subfamily 1 group I member 2 (Homo sapiens) (UniProt O75469). The assay is described as follows: ATG_PXR_TRANS: Attagene TRANS-FACTORIAL HepG2 Assay for human Pregnane X Receptor (PXR) (AID 2283008; active = hit-call score of the fitted dose curve at least 0.9, where 1 is the maximum). In outline: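 Transient HepG2 transfectants carrying multiplexed reporter transcription units; PXR activity read through a Gal4 chimera. 24 h exposure. RT-PCR/CE fluorescence; upward curve fit referenced to DMSO.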
Nuclear receptor subfamily 1 group I member 2 (Homo sapiens), sequence (O75469 whole entry, looked up, the tested form may be a part): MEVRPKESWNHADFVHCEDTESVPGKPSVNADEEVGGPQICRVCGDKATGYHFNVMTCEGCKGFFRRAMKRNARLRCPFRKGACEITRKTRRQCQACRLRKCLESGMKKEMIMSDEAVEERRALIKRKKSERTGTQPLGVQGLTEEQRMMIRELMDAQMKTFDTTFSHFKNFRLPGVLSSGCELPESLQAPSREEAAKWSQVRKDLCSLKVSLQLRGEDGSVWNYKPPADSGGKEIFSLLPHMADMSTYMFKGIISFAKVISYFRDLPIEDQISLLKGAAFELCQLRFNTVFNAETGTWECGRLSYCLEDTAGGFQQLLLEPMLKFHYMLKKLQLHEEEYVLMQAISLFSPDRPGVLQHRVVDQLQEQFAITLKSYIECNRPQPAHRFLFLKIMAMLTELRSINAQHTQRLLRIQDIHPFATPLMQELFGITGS

The target in assay [7] is human RAR-related Orphan Receptor beta (RORb), RORB (gene 6096) (UniProt Q92753). Put plainly: ATG_RORb_TRANS: Attagene TRANS-FACTORIAL HepG2 Assay for human RAR-related Orphan Receptor beta (RORb) (AID 2283010; active = hit-call score of the fitted dose curve at least 0.9, where 1 is the maximum). In outline:
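HepG2, transient MRTU transfection (GAL4-UAS reporters, exogenous NR-Gal4 chimeras); 24 h compound exposure; total RNA → RT-PCR → 6-FAM primer extension → HpaI digest → CE fluorescence. Positive direction vs DMSO baseline.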

Assay [8] has as its target human Peroxisome Proliferator-activated Receptor delta (PPARd), PPARD (gene 5467) (UniProt Q03181). The assay is described as follows: ATG_PPARd_TRANS: Attagene TRANS-FACTORIAL HepG2 Assay for human Peroxisome Proliferator-activated Receptor delta (PPARd) (AID 2283002; active = hit-call score of the fitted dose curve at least 0.9, where 1 is the maximum). In outline:
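Read-out is induced reporter mRNA, quantified by RT-PCR with fluorescent labelling and capillary electrophoresis after 24 h dosing. Cells are HepG2 transiently carrying multiple GAL4-UAS reporter units driven by exogenous NR-GAL4 chimeras; DMSO serves as baseline.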

Assay [9] deals with human RAR-related Orphan Receptor gamma (RORg), RORC (gene 6097) (UniProt P51449). The assay is described as follows: ATG_RORg_TRANS: Attagene TRANS-FACTORIAL HepG2 Assay for human RAR-related Orphan Receptor gamma (RORg) (AID 2283011; active = hit-call score of the fitted dose curve at least 0.9, where 1 is the maximum). The method in brief:
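Activity is scored as increase in GAL4-UAS reporter mRNA over DMSO, detected by fluorescent RT-PCR and capillary electrophoresis in HepG2 cells transiently expressing a RORg-Gal4 chimera, 24 h after dosing.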

The target of assay [10] is Retinoic acid receptor RXR-alpha (Homo sapiens) (UniProt P19793). Put plainly: ATG_RXRa_TRANS: Attagene TRANS-FACTORIAL HepG2 Assay for human Retinoid X Receptor alpha (RXRa) (AID 2283012; active = hit-call score of the fitted dose curve at least 0.9, where 1 is the maximum). The method in brief: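 Read-out: fluorescent reporter-transcript fragments quantified by capillary electrophoresis after RT-PCR. Transiently transfected HepG2 cells carrying GAL4-UAS reporters and NR-GAL4 chimeras were exposed to chemical for 24 h; activity scored as increase over DMSO.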
Retinoic acid receptor RXR-alpha (Homo sapiens), sequence (P19793 whole entry, looked up, the tested form may be a part): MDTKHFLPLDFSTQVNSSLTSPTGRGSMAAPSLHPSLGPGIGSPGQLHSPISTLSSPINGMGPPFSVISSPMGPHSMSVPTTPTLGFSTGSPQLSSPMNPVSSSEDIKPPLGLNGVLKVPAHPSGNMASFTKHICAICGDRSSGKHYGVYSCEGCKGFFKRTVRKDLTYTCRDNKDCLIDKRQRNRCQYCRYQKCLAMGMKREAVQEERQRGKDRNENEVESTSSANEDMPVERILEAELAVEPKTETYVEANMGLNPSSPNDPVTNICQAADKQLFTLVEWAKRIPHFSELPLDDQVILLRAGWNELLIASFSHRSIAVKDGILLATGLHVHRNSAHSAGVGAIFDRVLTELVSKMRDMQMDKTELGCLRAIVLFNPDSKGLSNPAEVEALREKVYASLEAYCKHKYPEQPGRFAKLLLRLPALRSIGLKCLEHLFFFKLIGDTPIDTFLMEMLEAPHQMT

A short description of assay [11]: BSK_3C_TissueFactor: BioMAP Diversity Plus: 3C Assay for Tissue Factor Biomarker Activity (AID 2282997). Particulars: BioMAP 3C HUVEC, tissue factor biomarker readout; actives raise or lower the signal. The method in brief:
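Cells used were primary human umbilical vein endothelial cells. They were dosed with chemical, and after 24 h Tissue Factor was quantified by ELISA. Curves were fitted bidirectionally with DMSO as baseline.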

Assay [12] in a line: BSK_3C_uPAR: BioMAP Diversity Plus: 3C Assay for Urokinase-type plasminogen activator receptor (uPAR) Biomarker Activity (AID 2282998). Particulars: BioMAP 3C HUVEC, uPAR biomarker ELISA; actives raise or lower the signal. In outline:
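Endothelial primary cells of human umbilical vein origin received test chemical; 24 h later uPAR was assayed by ELISA. Fitting was bidirectional, DMSO as negative control.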

The nature of assay [13]: BSK_3C_VCAM1: BioMAP Diversity Plus: 3C Assay for Vascular cell adhesion molecule 1 (VCAM1) Biomarker Activity (AID 2282999). Particulars: BioMAP 3C HUVEC, VCAM1 ELISA, cytokine-stimulated; actives raise or lower the signal. In outline:
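Activity fitted in both directions relative to DMSO, with ELISA measurement of the surface marker on primary HUVEC (3C) at 24 h post-treatment; parallel SRB staining (0.1% SRB, TCA-fixed, 560 nm) flagged overt cytotoxicity.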
For orientation: ELISA stands for enzyme-linked immunosorbent assay.

The nature of assay [14]: BSK_4H_Eotaxin3: BioMAP Diversity Plus: 4H Assay for Eotaxin 3 Biomarker Activity (AID 2283000).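 Note: CCL26 protein level quantified by ELISA in parallel with SRB cytotoxicity check.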 The settings on record: primary human endothelial cells (HUVEC); actives raise or lower the signal. The method in brief: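 Endothelial primary cells (human umbilical vein) exposed to compound for 24 h. ELISA detection of Eotaxin-3.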
Assay [15] deals with human Peroxisome Proliferator-activated Receptor alpha (PPARa), PPARA (gene 5465) (UniProt Q07869). The assay is described as follows: ATG_PPARa_TRANS: Attagene TRANS-FACTORIAL HepG2 Assay for human Peroxisome Proliferator-activated Receptor alpha (PPARa) (AID 2283001; active = hit-call score of the fitted dose curve at least 0.9, where 1 is the maximum). The method in brief: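 Transfected HepG2 cells treated with test chemical for 24 h. RNA isolated, reverse-transcribed with oligo(dT), PCR-amplified, FAM-labelled and HpaI-digested. Fragments sized by capillary electrophoresis; gain-of-signal fit relative to DMSO.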
human Peroxisome Proliferator-activated Receptor alpha (PPARa), PPARA (gene 5465), sequence (Q07869 whole entry, looked up, the tested form may be a part): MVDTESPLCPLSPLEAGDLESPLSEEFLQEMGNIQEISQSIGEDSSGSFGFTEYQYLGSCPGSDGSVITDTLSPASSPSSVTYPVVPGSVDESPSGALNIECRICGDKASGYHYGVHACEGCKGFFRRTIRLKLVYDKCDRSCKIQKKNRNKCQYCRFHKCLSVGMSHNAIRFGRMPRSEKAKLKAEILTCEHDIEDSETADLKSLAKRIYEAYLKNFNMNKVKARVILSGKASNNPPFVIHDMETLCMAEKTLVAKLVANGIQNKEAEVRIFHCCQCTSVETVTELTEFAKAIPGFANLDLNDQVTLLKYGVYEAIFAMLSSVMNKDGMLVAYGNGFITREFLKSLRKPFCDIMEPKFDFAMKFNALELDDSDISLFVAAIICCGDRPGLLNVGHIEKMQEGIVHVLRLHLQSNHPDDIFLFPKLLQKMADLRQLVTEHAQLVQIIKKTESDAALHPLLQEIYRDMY

Read-out in assay [16]: Intercellular Adhesion Molecule 1 (ICAM1), ICAM1 (gene 3383)
The assay is described as follows: BSK_3C_ICAM1: BioMAP Diversity Plus: 3C Assay for Intercellular Adhesion Molecule 1 (ICAM1) Biomarker Activity (AID 2283003). The settings on record: primary human endothelial cells (HUVEC); actives raise or lower the signal. The method in brief:
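ELISA read-out of ICAM-1; HUVEC (primary human), 3C system, 24 h post-dosing; bidirectional fit vs DMSO baseline.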

The target of assay [17] is Retinoic acid receptor alpha (Homo sapiens) (UniProt P10276). Put plainly: ATG_RARa_TRANS: Attagene TRANS-FACTORIAL HepG2 Assay for human Retinoic Acid Receptor alpha (RARa) (AID 2283005; active = hit-call score of the fitted dose curve at least 0.9, where 1 is the maximum). In outline: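 Reporter transcripts, measured by RT-PCR with fluorescent labeling and capillary electrophoresis after 24 h dosing, reflect activity of an exogenous human RARa–GAL4 fusion in transiently transfected HepG2. Fitted for increase relative to DMSO.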
Retinoic acid receptor alpha (Homo sapiens), sequence (P10276 whole entry, looked up, the tested form may be a part): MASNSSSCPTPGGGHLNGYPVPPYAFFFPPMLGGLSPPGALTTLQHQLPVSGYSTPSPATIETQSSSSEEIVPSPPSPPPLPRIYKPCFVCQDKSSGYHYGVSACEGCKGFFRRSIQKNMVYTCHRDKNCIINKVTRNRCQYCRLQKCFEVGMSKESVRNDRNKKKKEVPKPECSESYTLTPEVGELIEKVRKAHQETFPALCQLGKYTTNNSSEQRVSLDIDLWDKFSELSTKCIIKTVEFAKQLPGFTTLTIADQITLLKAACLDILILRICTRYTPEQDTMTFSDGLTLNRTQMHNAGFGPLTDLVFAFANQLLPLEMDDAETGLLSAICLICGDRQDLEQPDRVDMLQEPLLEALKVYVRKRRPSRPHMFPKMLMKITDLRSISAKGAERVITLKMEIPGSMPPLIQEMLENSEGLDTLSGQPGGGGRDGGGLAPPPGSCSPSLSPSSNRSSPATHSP

Assay [18] can be described thus: BSK_3C_Proliferation: Cell Proliferation Assessment in the BioMAP Diversity Plus: 3C Assay (AID 2283006). The settings on record: primary human endothelial cells (HUVEC). In outline: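 HUVEC, sub-confluent; 48 h chemical exposure; 10% TCA fix, 0.1% SRB stain, A560 total protein. Gain or loss of signal fitted both directions vs DMSO control.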
Assay [19] has as its target human Retinoic Acid Receptor gamma (RARg), RARG (gene 5916) (UniProt P13631). The assay is described as follows: ATG_RARg_TRANS: Attagene TRANS-FACTORIAL HepG2 Assay for human Retinoic Acid Receptor gamma (RARg) (AID 2283009; active = hit-call score of the fitted dose curve at least 0.9, where 1 is the maximum). In outline: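 Readout: reporter transcript levels via RT-PCR, 6-FAM primer-extension labelling, HpaI digestion and capillary electrophoresis. Cells: HepG2 carrying transfected RARg-GAL4 chimera plus UAS reporter set. Dosing 24 h; DMSO negative control.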

human Peroxisome Proliferator-activated Receptor delta (PPARd), PPARD (gene 5467), sequence (Q03181 whole entry, looked up, the tested form may be a part): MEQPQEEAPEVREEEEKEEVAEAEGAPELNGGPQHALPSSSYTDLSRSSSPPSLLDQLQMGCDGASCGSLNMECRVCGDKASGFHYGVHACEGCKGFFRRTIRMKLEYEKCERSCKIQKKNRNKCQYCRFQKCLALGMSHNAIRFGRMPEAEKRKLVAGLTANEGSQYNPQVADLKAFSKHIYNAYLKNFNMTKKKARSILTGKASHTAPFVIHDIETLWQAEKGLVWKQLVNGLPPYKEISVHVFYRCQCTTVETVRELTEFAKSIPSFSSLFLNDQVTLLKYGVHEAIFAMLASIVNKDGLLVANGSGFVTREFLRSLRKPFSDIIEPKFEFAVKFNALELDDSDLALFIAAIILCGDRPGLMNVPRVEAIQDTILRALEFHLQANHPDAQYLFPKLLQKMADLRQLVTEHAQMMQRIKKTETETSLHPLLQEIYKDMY
human RAR-related Orphan Receptor beta (RORb), RORB (gene 6096), sequence (Q92753 whole entry, looked up, the tested form may be a part): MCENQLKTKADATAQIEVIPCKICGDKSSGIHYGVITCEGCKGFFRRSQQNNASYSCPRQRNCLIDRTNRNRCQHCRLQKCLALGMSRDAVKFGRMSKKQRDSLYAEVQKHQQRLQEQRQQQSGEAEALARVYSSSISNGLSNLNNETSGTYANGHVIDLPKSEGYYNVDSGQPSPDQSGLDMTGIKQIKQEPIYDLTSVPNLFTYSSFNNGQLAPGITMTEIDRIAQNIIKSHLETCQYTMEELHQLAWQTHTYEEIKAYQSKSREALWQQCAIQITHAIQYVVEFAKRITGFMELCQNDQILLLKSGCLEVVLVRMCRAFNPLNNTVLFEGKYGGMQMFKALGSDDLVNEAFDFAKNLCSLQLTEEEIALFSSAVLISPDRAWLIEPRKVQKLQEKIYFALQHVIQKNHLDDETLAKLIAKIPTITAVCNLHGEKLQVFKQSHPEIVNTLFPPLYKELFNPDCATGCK
Myc proto-oncogene protein (Homo sapiens), sequence (P01106 whole entry, looked up, the tested form may be a part): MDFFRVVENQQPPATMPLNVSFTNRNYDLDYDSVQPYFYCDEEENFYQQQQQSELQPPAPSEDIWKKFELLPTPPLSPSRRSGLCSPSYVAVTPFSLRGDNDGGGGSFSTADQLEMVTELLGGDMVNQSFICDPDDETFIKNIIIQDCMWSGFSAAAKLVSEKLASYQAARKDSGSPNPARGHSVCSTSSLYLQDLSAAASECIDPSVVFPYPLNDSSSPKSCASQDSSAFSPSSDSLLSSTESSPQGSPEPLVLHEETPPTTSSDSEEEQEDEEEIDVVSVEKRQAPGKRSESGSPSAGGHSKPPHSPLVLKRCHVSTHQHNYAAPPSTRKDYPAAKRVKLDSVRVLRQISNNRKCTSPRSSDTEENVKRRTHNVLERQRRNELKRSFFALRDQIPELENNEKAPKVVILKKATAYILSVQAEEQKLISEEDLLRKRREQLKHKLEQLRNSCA
Cellular tumor antigen p53 (Homo sapiens), sequence (P04637 whole entry, looked up): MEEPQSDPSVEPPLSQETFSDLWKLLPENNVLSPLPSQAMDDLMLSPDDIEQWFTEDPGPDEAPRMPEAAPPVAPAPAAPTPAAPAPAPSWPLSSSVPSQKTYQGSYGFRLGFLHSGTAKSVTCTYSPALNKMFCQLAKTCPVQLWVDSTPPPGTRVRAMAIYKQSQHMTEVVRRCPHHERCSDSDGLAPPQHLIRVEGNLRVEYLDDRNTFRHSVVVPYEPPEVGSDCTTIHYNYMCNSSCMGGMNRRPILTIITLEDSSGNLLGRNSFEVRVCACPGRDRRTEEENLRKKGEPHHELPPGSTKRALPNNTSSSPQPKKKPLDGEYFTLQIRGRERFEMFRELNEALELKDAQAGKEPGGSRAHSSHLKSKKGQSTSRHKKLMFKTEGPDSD
human Retinoic Acid Receptor gamma (RARg), RARG (gene 5916), sequence (P13631 whole entry, looked up, the tested form may be a part): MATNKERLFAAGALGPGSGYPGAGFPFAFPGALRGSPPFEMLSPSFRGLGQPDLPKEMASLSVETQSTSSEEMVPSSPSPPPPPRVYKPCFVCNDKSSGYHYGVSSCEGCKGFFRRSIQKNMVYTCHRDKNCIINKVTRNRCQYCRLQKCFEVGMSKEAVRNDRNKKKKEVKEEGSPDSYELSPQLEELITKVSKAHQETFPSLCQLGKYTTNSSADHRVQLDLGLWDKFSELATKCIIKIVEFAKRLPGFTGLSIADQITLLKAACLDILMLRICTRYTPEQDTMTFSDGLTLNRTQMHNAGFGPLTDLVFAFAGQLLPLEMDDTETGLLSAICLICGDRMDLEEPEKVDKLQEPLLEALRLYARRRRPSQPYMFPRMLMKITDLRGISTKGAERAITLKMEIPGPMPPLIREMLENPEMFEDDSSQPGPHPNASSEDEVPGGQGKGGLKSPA
human RAR-related Orphan Receptor gamma (RORg), RORC (gene 6097), sequence (P51449 whole entry, looked up, the tested form may be a part): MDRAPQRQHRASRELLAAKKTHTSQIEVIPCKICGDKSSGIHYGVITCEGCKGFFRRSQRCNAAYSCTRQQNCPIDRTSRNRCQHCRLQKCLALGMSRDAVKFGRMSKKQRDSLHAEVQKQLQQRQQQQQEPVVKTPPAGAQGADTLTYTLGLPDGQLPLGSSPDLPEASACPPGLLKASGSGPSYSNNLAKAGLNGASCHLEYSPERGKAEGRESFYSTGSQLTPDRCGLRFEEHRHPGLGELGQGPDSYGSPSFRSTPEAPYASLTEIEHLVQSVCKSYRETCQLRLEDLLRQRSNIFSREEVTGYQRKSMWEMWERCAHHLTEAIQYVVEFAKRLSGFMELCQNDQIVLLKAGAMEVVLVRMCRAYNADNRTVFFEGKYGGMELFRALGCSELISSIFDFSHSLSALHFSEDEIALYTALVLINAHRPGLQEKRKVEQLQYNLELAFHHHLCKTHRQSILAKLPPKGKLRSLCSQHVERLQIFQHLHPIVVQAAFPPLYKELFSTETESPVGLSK

As to `COc1cccc(C=O)c1`, the result in assay [1], in [2], in assay [3], in [4], in assay [5] and in assay [6] was inactive. Further, the molecule was classed as inactive in [7].

In general, AC50 refers to the concentration giving half of the maximal activity seen. On to `Clc1ccc(C2(Cn3cncn3)CC(Br)CO2)c(Cl)c1` (configuration not stated), for which the molecule was classed as inactive in assay [1], in assay [2], in assay [4], in [5] and in assay [8]. The concentration at half-maximal activity (AC50) is 26.9 µM (active) in assay [3] and 0.762 µM (active) in [6].

For the molecule `N#CCc1ccc(Cl)cc1`, the outcome in [1], in assay [2], in [3], in assay [4], in assay [5] and in assay [8] was inactive. Moreover, the result in assay [6], in assay [9] and in [10] was inactive.

Take `CCCCP(CCCC)CCCC`: the call in assay [1], in assay [2], in assay [3], in assay [4], in [5] and in [8] was inactive. The molecule was classed as inactive in assay [7] and in assay [10]. Further, in assay [6], the AC50 is 7.21 µM (active).

For the molecule `NC(=S)Nc1ccccc1`, the molecule was classed as inactive in assay [1], in assay [2], in assay [3], in [4], in [11] and in assay [12]. The outcome in assay [13], in [14], in assay [15], in assay [8], in [16] and in assay [17] was inactive. In addition, the outcome in [18] and in assay [10] was inactive.

On to `Cl/C=C/Cl`, for which the molecule was called inactive in assay [1], in assay [2], in [3], in assay [4], in assay [5] and in [7].

With `CC(C)C1CCC(Cc2ccc(Cl)cc2)C1(O)Cn1cncn1` (configuration not stated), the call in assay [1], in assay [2], in assay [4], in assay [17], in assay [19] and in assay [10] was inactive. Also, the AC50 is 13.2 µM (active) in [3], 11 µM (active) in [5] and 1.79 µM (active) in assay [6].

As to `CC(C)c1cccc(C(C)C)c1O`, the call in assay [1], in assay [2], in [3], in assay [4], in assay [5] and in assay [8] was inactive. Besides, the outcome in assay [17], in [19], in [7] and in [10] was inactive. Further, the AC50 in [6] was 4.74 µM (active).
